As usually defined, the inhibition is the drop in the measured response relative to a control, in per cent.

The results in this text go back to PubChem BioAssay.

Experiment [1] can be described thus: inhibitors of TNFa-induced NFkB p65 translocation, primary screen, imaging, HUVEC, MLSMR starter and 10KST1 sets (AID 438;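 active means inhibition above 20% together with a positive visual image hit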;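 further: compound added about 3h40 before a 20 min TNFalpha stimulation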;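 on inhibition: signal is the nuclear over cytoplasmic p65 intensity ratio per well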). The following applies: HUVEC TNFa-induced p65 nuclear translocation; cell count: measured here: nuclei count (cytotoxicity indicator), at 2.08 µM; inhibition: at 2 µM, stronger effect = higher value, 0% TNFa-plus-vehicle, 100% no-TNFa wells.
Experiment [2] can be described thus: inhibitors of mutant huntingtin aggregation, primary screen, imaging, exon1htt(103Q)mCFP cells, high-content imaging (AID 483;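 active means visual image review flags a hit and inhibition of aggregation exceeds 20%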;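 further: compound exposure lasted 3 days before fixation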;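 on nuclei count: percent of the per-plate median nuclei count of sample wells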). The following applies: exon1htt(103Q)mCFP cell line, aggregate imaging, at 2 µM; inhibition of aggregation: stronger effect = higher value; nuclei count: measured here: cell count, toxicity.
Experiment [3] is described as follows: inhibitors of E-selectin induction by TNFa, primary screen, imaging, HUVEC, immunofluorescence, MLSMR starter and 10KST1 sets (AID 487;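 active means visually confirmed hit in the image check and inhibition above 20%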;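 on inhibition: signal is fraction of cell area covered by stained E-selectin grains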;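 on nuclei count: 100% = median nuclei count of all wells on the same plate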). Particulars: HUVEC TNFalpha-induced E-selectin immunofluorescence imaging, at 2 µM; inhibition: stronger effect = higher value; nuclei count: measured here: cell number, toxicity.
Experiment [4] concerns the target Voltage-gated potassium channel subunit beta-2 (Rattus norvegicus) (UniProt P62483). Description: KvBeta enzyme negative modulators, primary screen, biochemical, NADPH fluorescence (AID 622;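 active means fluorescence slope higher than the sample average by over 3 SD, cut at about -0.22 in these data, passing the limit was not always enough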;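 further: slope of raw intensity against log time taken from 70 to 1610 s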). Particulars: recombinant KvBeta, 4-cyanobenzaldehyde reduction, at 10 µM, stronger effect = higher value.
For experiment [5] the target is unchanged. Description: KvBeta positive modulators, primary screen, biochemical, NADPH fluorescence (AID 623;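 active means NADPH fluorescence slope more negative than the mean of all samples by about 3 SD, 99.7% confidence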;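 further: fluorescence intensity change per second fitted from 20 to 320 s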). Particulars: Recombinant KvBeta, NADPH fluorescence decrease slope, 10 min; at 10 µM; stronger effect = lower value.
The target in experiment [6] is Alpha-2C adrenergic receptor (Homo sapiens) (UniProt P18825). Nature of the experiment: modulators of alpha2C/GIRK thallium flux, primary screen, cell-based, HEK293 alpha2C/GIRK1/2 (AID 624).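 Further: slope of fluorescence ratio to pre-addition baseline per second over 15 to 24 s.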 Particulars: thallium flux BTC fluorescence, at 10 µM, actives lie on both sides.
Sequence of Alpha-2C adrenergic receptor (Homo sapiens) (P18825 whole entry, looked up): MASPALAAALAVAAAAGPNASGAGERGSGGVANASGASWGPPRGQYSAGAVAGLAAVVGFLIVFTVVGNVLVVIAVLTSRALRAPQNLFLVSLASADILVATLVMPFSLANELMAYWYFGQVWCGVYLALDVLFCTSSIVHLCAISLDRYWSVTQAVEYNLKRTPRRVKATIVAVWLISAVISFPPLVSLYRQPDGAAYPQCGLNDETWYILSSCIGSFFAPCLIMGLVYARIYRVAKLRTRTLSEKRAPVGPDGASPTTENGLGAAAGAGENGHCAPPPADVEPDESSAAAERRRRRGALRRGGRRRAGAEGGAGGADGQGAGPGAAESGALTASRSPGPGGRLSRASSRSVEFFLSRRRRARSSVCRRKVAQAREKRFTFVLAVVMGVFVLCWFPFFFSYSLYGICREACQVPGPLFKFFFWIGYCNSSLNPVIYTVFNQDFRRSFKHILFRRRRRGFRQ
Experiment [7] in a line: inhibitors of Sendai virus-induced IRF3 signaling, primary screen, TLR/RLR signaling modifier project, cell-based, Sendai virus stimulus, luciferase, 10K MLSCN set (AID 602276;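 active means inhibition at or above 50% at 10 µM; inactive means inhibition below 50%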;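 further: firefly luciferase from ISG56 promoter only with Renilla not read in this screen; 0% = Sendai virus plus DMSO and 100% = medium plus DMSO without virus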). The following applies: HEK293 RL24 IRF3 luciferase reporter, at 10 µM, stronger effect = higher value. In general terms: In a reporter assay the amount or activity of a reporter protein is the signal.
The nature of experiment [8]: inhibitors of poly I:C-induced TLR3 signaling, primary screen, cell-based, poly I:C stimulus, luciferase, 10K MLSCN set (AID 602277;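 active means inhibition of the reporter signal at or above 50%; inactive means inhibition below 50%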). The following applies: HEK293-TLR3 RL24 IRF3 luciferase reporter, at 10 µM, stronger effect = higher value.

Active and inactive are the calls of the source.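 How the source made its calls, unless noted: active means fluorescence slope after compound addition differing from the mean of all screened samples at 99.7% confidence, in either direction; inactive means the rest.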

Sequence of Voltage-gated potassium channel subunit beta-2 (Rattus norvegicus) (P62483 whole entry, looked up): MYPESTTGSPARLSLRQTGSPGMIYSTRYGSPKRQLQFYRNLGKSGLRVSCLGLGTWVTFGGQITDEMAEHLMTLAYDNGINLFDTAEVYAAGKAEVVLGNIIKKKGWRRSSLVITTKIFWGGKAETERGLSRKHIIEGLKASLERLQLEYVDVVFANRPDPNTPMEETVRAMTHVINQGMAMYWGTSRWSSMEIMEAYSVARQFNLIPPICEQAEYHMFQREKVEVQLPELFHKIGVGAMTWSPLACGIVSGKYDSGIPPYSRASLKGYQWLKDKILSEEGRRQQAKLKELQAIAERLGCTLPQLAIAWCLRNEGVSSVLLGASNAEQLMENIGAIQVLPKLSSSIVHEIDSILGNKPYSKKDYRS

As for `CCc1nc2sc(C)c(C)c2c(=O)n1CCO`, the cell count in experiment [1] was 396. Besides, the inhibition was 7.2% (inactive) in experiment [1], -64.6% (inactive) in experiment [3], 5.69% (inactive) in experiment [7] and 32% (inactive) in experiment [8]. Besides, the inhibition of aggregation in experiment [2] was 10.8% (inactive). Moreover, the results for the nuclei count in experiment [2] and in experiment [3] were 81.4% and 103%, respectively. For the same compound, the fluorescence slope in experiment [4] is -0.422 (inactive). In addition, in experiment [5], the NADPH fluorescence slope was 1.1e-05 (inactive). Further, the slope in experiment [6] is 0.00292 (inactive).
On to `CCOC(=O)c1ccccc1NC(=O)CSc1nnc(COc2ccccc2C)n1C`, for which the cell count in experiment [1] was 667. Further, the inhibition in experiment [1] was 14.9% (inactive); in experiment [3], 45.4% (inactive); in experiment [7], 16.9% (inactive); in experiment [8], 22.9% (inactive). Further, in experiment [2], the inhibition of aggregation was 11.9% (inactive). Moreover, the nuclei count came out at 97.3% in experiment [2] and 100% in experiment [3]. In addition, the fluorescence slope in experiment [4] was -0.346 (inactive). The NADPH fluorescence slope in experiment [5] was -4.2e-05 (inactive). Further, in experiment [6], the slope was 0.00577 (inactive).
`Cc1cc(=O)n2nc(N3CCCC(C(=O)N4CCN(C)CC4)C3)sc2n1` (centres undefined): the cell count in experiment [1] worked out at 465. Further, the inhibition is -0.8% (inactive) in experiment [1], -186% (inactive) in experiment [3], -7.33% (inactive) in experiment [7] and 5.83% (inactive) in experiment [8]. Also, the inhibition of aggregation in experiment [2] is 19.6% (inactive). In addition, the nuclei count in experiment [2] amounted to 92.4%; in experiment [3] it was 126%. The fluorescence slope in experiment [4] is -0.313 (inactive). For the same compound, in experiment [5], the NADPH fluorescence slope is -3.4e-05 (inactive). Besides, the slope in experiment [6] is 0.00576 (inactive).
Consider `COCCNC(=O)CN1C(=O)CSc2ncccc21`, for which the cell count in experiment [1] amounted to 673. The inhibition in experiment [1] is -6.7% (inactive); in experiment [3] it was -62.1% (inactive); in experiment [7], 11.1% (inactive); in experiment [8], 28.9% (inactive). For the same compound, the inhibition of aggregation in experiment [2] was -43.1% (inactive). Further, the nuclei count in experiment [2] was determined as 115%; in experiment [3] it was 117%. Also, the fluorescence slope in experiment [4] was -0.413 (inactive). Also, the NADPH fluorescence slope in experiment [5] is -1.6e-05 (inactive). For the same compound, the slope in experiment [6] is 0.00576 (inactive).
On to `CCC(=O)N(CCCN(C)C)c1nc(-c2cc(OC)ccc2OC)cs1`, for which the cell count in experiment [1] was determined as 392. For the same compound, the inhibition was 7.8% (inactive) in experiment [1], -14.7% (inactive) in experiment [3], 19.4% (inactive) in experiment [7] and 27% (inactive) in experiment [8]. The inhibition of aggregation in experiment [2] was -4.4% (inactive). For the same compound, the nuclei count in experiment [2] came out at 106%; in experiment [3] it was 116%. The fluorescence slope in experiment [4] is -0.623 (inactive). For the same compound, the NADPH fluorescence slope in experiment [5] was -6.2e-05 (inactive). Moreover, in experiment [6], the slope is 0.00293 (inactive).
With `Cc1cccc(CC2CC(=O)N(c3ccccc3)C2=O)c1` (centres undefined), the cell count in experiment [1] came to 203. Moreover, the inhibition in experiment [1] is -2.9% (inactive); in experiment [3], 11.6% (inactive); in experiment [7], -16.2% (inactive); in experiment [8], -11.2% (inactive). In addition, in experiment [2], the inhibition of aggregation is -15.1% (inactive). For the same compound, the nuclei count in experiment [2] is 84.5%; in experiment [3] it was 102%. Also, the fluorescence slope in experiment [4] was -0.554 (inactive). Also, the NADPH fluorescence slope in experiment [5] is -2.2e-05 (inactive). In addition, the slope in experiment [6] was 0.00674 (inactive).
Regarding `COc1cc(C(=O)Nc2nc(-c3cccs3)cs2)cc(OC)c1OC`, the cell count in experiment [1] amounted to 475. Moreover, the inhibition in experiment [1] was -4.8% (inactive); in experiment [3], -18.4% (inactive); in experiment [7], -6.01% (inactive); in experiment [8], -12% (inactive). Besides, in experiment [2], the inhibition of aggregation is -20.4% (inactive). Also, the nuclei count in experiment [2] came to 98.7%; in experiment [3] it was 106%. Also, the fluorescence slope in experiment [4] is -0.507 (inactive). For the same compound, the NADPH fluorescence slope in experiment [5] was -6.5e-06 (inactive). Besides, in experiment [6], the slope is 0.00722 (inactive).
Take `CCOC(=O)N1CCN(C(=O)COc2ccc(S(=O)(=O)NC3CCCCC3)cc2C)CC1`: the cell count in experiment [1] was 536. For the same compound, the inhibition is 9.7% (inactive) in experiment [1], -31.8% (inactive) in experiment [3], 3.18% (inactive) in experiment [7] and -12.8% (inactive) in experiment [8]. Besides, the inhibition of aggregation in experiment [2] is -14.2% (inactive). Further, the nuclei count amounted to 105% in experiment [2] and 93.5% in experiment [3]. For the same compound, the fluorescence slope in experiment [4] was -0.644 (inactive). Besides, the NADPH fluorescence slope in experiment [5] was -4.2e-05 (inactive). Moreover, the slope in experiment [6] was 0.00446 (inactive).
Turning to `Oc1ccccc1-c1cc(C(F)(F)C(F)F)[nH]n1`, in experiment [1], the cell count came to 337. Besides, the inhibition in experiment [1] is -1% (inactive); in experiment [3] it was 46.4% (inactive); in experiment [7], -13.1% (inactive); in experiment [8], -54.6% (inactive). In addition, the inhibition of aggregation in experiment [2] is 1.9% (inactive). Moreover, the nuclei count was found to be 105% in experiment [2] and 106% in experiment [3]. Besides, the fluorescence slope in experiment [4] is -0.332 (inactive). The NADPH fluorescence slope in experiment [5] is -2e-05 (inactive). In experiment [6], the slope is 0.00606 (inactive).
Consider `COC(=O)CCC(=O)Nc1cccc(Cl)c1`, for which the cell count in experiment [1] was determined as 205. In addition, the inhibition in experiment [1] was 42.5% (active); in experiment [3], -12.1% (inactive); in experiment [7], 3.5% (inactive); in experiment [8] it was 17.1% (inactive). Besides, the inhibition of aggregation in experiment [2] was 5% (inactive). Further, the nuclei count came out at 99.2% in experiment [2] and 94.4% in experiment [3]. Moreover, the fluorescence slope in experiment [4] was -0.593 (inactive). In addition, the NADPH fluorescence slope in experiment [5] is -3.8e-05 (inactive). In experiment [6], the slope is 0.00629 (inactive).
Turning to `COc1ccc(-c2ccc(-c3noc(-c4cccs4)n3)c(OC)n2)cc1`, the cell count in experiment [1] came out at 391. The inhibition in experiment [1] is 6.8% (inactive); in experiment [3] it was -18.2% (inactive); in experiment [7], -28.9% (inactive); in experiment [8], -86.9% (inactive). Besides, the inhibition of aggregation in experiment [2] was 20.7% (inactive). Also, the nuclei count is 95.6% in experiment [2] and 102% in experiment [3]. For the same compound, the fluorescence slope in experiment [4] was -0.0459 (active). Moreover, the NADPH fluorescence slope in experiment [5] was -6.5e-07 (inactive). Further, the slope in experiment [6] was 0.00541 (inactive).
For `CC(C)N(C(=O)N1CCC(c2nc(-c3ccncc3)no2)CC1)C(C)C`, the cell count in experiment [1] amounted to 653. Besides, the inhibition is -7.5% (inactive) in experiment [1], -95.9% (inactive) in experiment [3], 0.899% (inactive) in experiment [7] and -5.83% (inactive) in experiment [8]. In addition, the inhibition of aggregation in experiment [2] was 8.3% (inactive). The nuclei count is 102% in experiment [2] and 106% in experiment [3]. Further, the fluorescence slope in experiment [4] is -0.354 (inactive). The NADPH fluorescence slope in experiment [5] is -3.3e-05 (inactive). Further, in experiment [6], the slope was 0.00413 (inactive).
For the compound `FC(F)(F)c1cc(-c2ccccc2)nc(N2CCCCC2)n1`, in experiment [1], the cell count stood at 286. The inhibition was 3.3% (inactive) in experiment [1], -8.9% (inactive) in experiment [3], 12.9% (inactive) in experiment [7] and 12.8% (inactive) in experiment [8]. Besides, in experiment [2], the inhibition of aggregation was 3.7% (inactive). For the same compound, the nuclei count in experiment [2] is 100%; in experiment [3], 105%. In experiment [4], the fluorescence slope was -0.578 (inactive). For the same compound, in experiment [5], the NADPH fluorescence slope is -3.3e-05 (inactive). For the same compound, the slope in experiment [6] is 0.00434 (inactive).
In the case of `C=CCN=C1SCC(=O)N1S(=O)(=O)c1ccc(C)cc1`, the cell count in experiment [1] came to 342. The inhibition in experiment [1] was -0.2% (inactive); in experiment [3], -135% (inactive); in experiment [7], 5.91% (inactive); in experiment [8] it was 11.1% (inactive). For the same compound, the inhibition of aggregation in experiment [2] is 3.3% (inactive). For the same compound, the results for the nuclei count in experiment [2] and in experiment [3] were 91.1% and 124%, respectively. The fluorescence slope in experiment [4] was -0.364 (inactive). The NADPH fluorescence slope in experiment [5] was -6.1e-05 (inactive). Besides, the slope in experiment [6] is 0.00404 (inactive).
